In the library only some 12% were active in any assay of this set; here they are far more common.
PostGolgi ctrl: yeast control strain growth, post-Golgi counter-screen; efflux-deficient yeast background strain, growth absorbance A615, 16 h; inhibition, % at 10 µM; hit rate 5% among 98,000; AID 738
DAT uptake mod: human DAT dopamine uptake with cocaine, either direction | LLC-PK1 hDAT cells, [14C]-dopamine uptake with cocaine IC80; actives deviate in either direction | Q01959 | B-score at 10 µM | hit rate 1.3% among 110,000;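 active = Z score or B-score, a plate-position-corrected score, falls beyond the plate's 99.7% confidence bounds, in either direction; inactive = both scores lie inside the 99.7% bounds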;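 also: scored against the spread of the other compound wells on the same plate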
Target sequence (Q01959 whole entry, looked up): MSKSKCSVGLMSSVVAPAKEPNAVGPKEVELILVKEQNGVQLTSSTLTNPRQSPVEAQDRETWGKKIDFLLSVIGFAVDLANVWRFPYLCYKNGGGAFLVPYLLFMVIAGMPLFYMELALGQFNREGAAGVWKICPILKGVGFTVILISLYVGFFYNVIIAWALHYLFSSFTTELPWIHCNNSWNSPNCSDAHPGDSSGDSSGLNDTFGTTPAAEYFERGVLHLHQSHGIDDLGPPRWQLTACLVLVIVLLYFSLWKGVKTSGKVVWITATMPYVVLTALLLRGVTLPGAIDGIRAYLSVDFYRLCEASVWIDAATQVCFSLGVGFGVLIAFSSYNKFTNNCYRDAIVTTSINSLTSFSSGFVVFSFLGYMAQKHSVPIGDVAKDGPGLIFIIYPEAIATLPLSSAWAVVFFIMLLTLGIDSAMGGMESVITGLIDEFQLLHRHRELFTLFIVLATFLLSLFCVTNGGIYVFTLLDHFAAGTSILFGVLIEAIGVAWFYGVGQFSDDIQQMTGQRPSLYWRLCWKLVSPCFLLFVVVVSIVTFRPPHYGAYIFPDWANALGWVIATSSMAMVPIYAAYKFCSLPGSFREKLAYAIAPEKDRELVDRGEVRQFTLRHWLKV
D1 allo mod: allosterically modulates the human D1 dopamine receptor. HEK293 D1, CRE-luciferase, dopamine EC30 potentiation; actives deviate in either direction. B-score at 10 µM. hit rate 5.9% among 58,000. AID 641;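 active = luminescence count or its row- and column-corrected plate score outside the 99.7% band of the plate's sample wells, on either side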
PostGolgi yeast: growth inhibition of a yeast mutant, post-Golgi transport screen; inhibition, % at 10 µM; post-Golgi transport phenotypic cell assay; hit rate 0.9% among 98,000;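 also: yeast cells grown in 1536-well plates; yeast grown about 18 h at 30C before absorbance read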
PLAP act: activates human placental alkaline phosphatase; P05187; purified PLAP enzyme, luminescent substrate read-out; active compounds read high; activation fold at 20 µM; hit rate 1.2% among 96,000; in the data active = activation fold above about 2
Cav3 T inh: human Cav3.2 channel inhibition, primary screen; AID 449739; hit rate 4% among 100,000; O95180; B-score at 10 µM; Cav3.2-expressing cells, Fluo-4 calcium fluorescence FDSS; active compounds read low;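 active = single-dose well whose peak fluorescence ratio is a statistical outlier from its plate by either plate-standardised score or position-corrected B-score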
D1 mod confirm: confirmation of human D1 dopamine receptor allosteric modulators | hit rate 88% among 2,200 | luminescence at 10 µM | shares compounds with D1 allo mod | HEK293 D1 CRE-luciferase, dopamine EC30 potentiation; active compounds read high | AID 642;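 active = luminescence in either of two replicates above the same-plate mean plus 3 SD of the low-dose dopamine control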
D1 no dopamine: activates D1 CRE-luciferase signal without dopamine present | shares compounds with D1 allo mod | HEK293 D1 CRE-luciferase, luminescence, no dopamine; active compounds read high | luminescence at 10 µM | hit rate 0.8% among 1,900; in the data active = luminescence above about 3900
Isoprot counter: alters isoproterenol CRE-luciferase response in HEK293 cells; calls only at 10 µM; hit rate 63% among 2,200; HEK293 D1 CRE-luciferase, isoproterenol EC30 counter-screen; AID 647; shares compounds with D1 allo mod;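 active = luminescence in either replicate above plate mean of wells with a partly effective reference agonist dose plus 3 SD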;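 also: isoproterenol raises cAMP through native beta-adrenoceptor Gs so signal bypasses D1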
* = called active by the depositor; i = inactive; . = no result given; + = active, no number. Rule as the data show it, unless noted: active = inhibition above about 30%; inactive = the rest.

SMILES	PostGolgi ctrl	DAT uptake mod	D1 allo mod	PostGolgi yeast	PLAP act	Cav3 T inh	D1 mod confirm	D1 no dopamine	Isoprot counter
CCNc1nc(NCC)nc(OCCOC(C)=O)n1	.	-0.053	.	.	.	-0.21	.	.	.
CC(=O)Nc1ccc(S(=O)(=O)N2CCC(c3nc4ccc(C)cc4[nH]3)CC2)cc1	0	0.55	.	-3	1	0.8	.	.	.
COc1cc(-c2nnc(SCC3(c4ccccc4)OCCO3)o2)cc(OC)c1OC	7	1.4	.	-4	1.5	-1.3	.	.	.
C=CCNC(=O)c1ccc2c(c1)S(=O)(=O)c1ccccc1C2=O	.	0.12	.	.	.	0.11	.	.	.
COc1cc(C)nc(NS(=O)(=O)c2ccc(C)cc2)n1	5	-0.58	0.41	0	1.1	0.46	.	.	.
Cc1nc(SCCO)c2oc3ccccc3c2n1	-3	0.14	7.3*	4	1.1	.	10060*	.	+
CCCN1C[C@H](CSC)C[C@@H]2c3cccc4[nH]cc(c34)C[C@H]21	.	0.015	.	.	.	0.015	.	.	.
COCCCNC(=O)C1CCN(c2ncccn2)CC1	-2	-0.4	1.8*	-1	1	-0.2	5220	1492	i
Clc1ccc(C2=Nn3c(nnc3-c3n[nH]c4c3CCC4)SC2)cc1Cl	38*	0.4	9.4*	14	.	-3.4	6068*	1632	+
CNC(=O)N(C1=NCC(C)(C)S1)c1ccc(F)c(Cl)c1	22	0.29	11*	3	0.9	-1.7	25560*	1876	+
Cc1ccc(Nc2nnc(SCc3cc(=O)n4ccsc4n3)s2)c(C)c1	12	0.94	2.6*	19	1.7	-0.41	6736*	1632	i
COc1ccccc1-c1nnc2n1N=C(C(C)(C)C)CS2	3	1.3	4*	4	1	0.46	10640*	1636	i
CC1CC(C)CN(c2ccc(-n3cnnn3)cc2[N+](=O)[O-])C1 (stereo not drawn)	17	-1.1	.	6	1	-0.047	.	.	.
COc1ccccc1Cn1nnc2c(=O)[nH]c(C3CCN(C(=O)c4ccccc4Cl)CC3)nc21	1	0.89	2.6	2	1.5	0.87	.	.	.
CCOc1ccc(C(C)=O)cc1COc1ccc(-n2cnnn2)cc1	1	1.6	5.9*	-3	0.8	-0.67	15484*	1632	+
N#C/C(=C\c1ccccc1)c1nc2ncccc2[nH]1	-11	0.071	.	0	1.1	1.1	.	.	.
O=C(CSc1nnc2scc(-c3ccccc3)n12)NCc1ccc2c(c1)OCO2	-12	2.1	7.1*	7	0.9	0.61	15400*	1784	+
O=C(CSC1=NCCS1)Nc1ccc(S(=O)(=O)NC2CCCCC2)cc1	3	0.063	.	-3	0.6	-2.1	.	.	.
NS(=O)(=O)c1ccc(NC(=O)CN2CCCCC2)cc1	5	-0.01	-0.06	19	1	-0.88	.	.	.
CCSc1oc(-c2cccs2)nc1S(=O)(=O)c1ccccc1	29	-0.46	15*	-4	.	-3.4	18740*	1592	+
CCOC(=O)c1c(C)c(C(=O)NCc2ccccc2OC)c(C)n1C	3	0.96	3.6*	18	1.1	0.2	7232*	1476	i
CCC(Sc1nc2n[nH]c(C)c2c(=N)n1-c1cc(Cl)ccc1C)C(=O)N1CCOCC1 (stereo not drawn)	2	0.35	6.4*	-3	.	0.44	12280*	1844	+
CCOc1ccc(OCC)c2sc(C)nc12	14	-0.46	11*	-2	1.4	0.48	20256*	1572	+
CCOC(=O)c1cc2cc(F)ccc2nc1C	3	0.3	10*	-6	0.7	0.87	12456*	1480	+
O=C(Nc1cccc2ncccc12)c1ccc(-c2ccc(Br)cc2)o1	11	1.1	.	0	1	1.1	.	.	.
SMILES	PostGolgi ctrl	DAT uptake mod	D1 allo mod	PostGolgi yeast	PLAP act	Cav3 T inh	D1 mod confirm	D1 no dopamine	Isoprot counter
CCOC(=O)c1ccc(NC(=O)CSc2nc3cccnc3n2C)cc1	.	0.25	.	.	.	0.2	.	.	.
CCOC(=O)C1=C(c2ccccc2)N2CCS(=O)(=O)N=C2S1	-6	-0.65	7.1*	19	0.8	0.012	9940*	1656	i
Cc1nc(SCC(=O)O)c2oc3ccccc3c2n1	-5	0.73	1.4	-19	0.9	2.5	.	.	.
Cc1ccc(NC(=O)c2ccc(CN3CCc4ccccc4C3)cc2)cc1	13	.	.	-4	0.8	.	.	.	.
COc1ccc(-c2csc(/C(C#N)=C(\O)CSc3nccn3C)n2)cc1OC	4	0.23	19*	3	1.7	-0.81	18552*	1616	+
CCOC(=O)N1CCC(NC(=O)c2ccc3c(c2)sc2nc(-c4ccccc4)cn23)CC1	9	0.7	.	-3	1.4	-1.5	.	.	.
Cc1cc(NC(=O)CN2CCN(c3ccc(O)cc3)CC2)no1	0	-0.1	.	0	1.1	0.13	.	.	.
O=C(c1cnccn1)N1CCN(S(=O)(=O)c2ccc3ccccc3c2)CC1	-4	0.042	.	15	1.7	0.75	.	.	.
O=C(c1cnn2c(C(F)F)cc(C3CC3)nc12)N1CCc2ccccc2C1	8	-0.037	1.5	-2	1.2	-1.5	.	.	.
CCCCc1nc2ccccc2n2cc3c(=O)n(C)c(=O)n(C)c3c12	.	.	1.9	.	.	.	.	.	.
CCC(C(=O)Nc1cc(C)nn1-c1nc(C)cc(C)n1)c1ccccc1 (stereo not drawn)	48*	-0.2	9.9*	17	1.5	-0.51	12296*	.	+
Cc1cc(-c2nnc3sc(C4CCCCC4)nn23)n[nH]1	9	-1.2	7.8*	18	1.5	0.65	14928*	.	+
COc1ccc2cc3c(N)nn(C(=O)Cc4ccccc4OC)c3nc2c1	0	0.87	2.6*	-4	1.6	-0.24	8828*	1504	i
Cc1ccc(N2CN=c3s/c(=C\c4ccccn4)c(=O)n3C2)cc1	-2	0.23	-1.6	4	0.9	-0.47	.	.	.
c1coc(-c2nc3nc4ccccc4nc3n2CC2CCCO2)c1 (stereo not drawn)	2	.	4.8*	-4	1.3	.	10012*	1816	+
CCC(=O)N1c2ccc(S(=O)(=O)CCC(=O)NC3CCCC3)cc2CC1C (stereo not drawn)	8	0.3	0.13	4	1	-0.11	.	.	.
N#CCCCn1c(-c2ccccc2)noc1=O	7	-0.98	6.4*	24	0.8	0.78	4628	1604	i
Cc1nc(NCc2ccco2)c2oc3ccccc3c2n1	17	.	6*	13	1.6	.	11576*	.	+
